G9a block: blocks human histone lysine methyltransferase G9a; Potency, µM (titrated, usually from 102 µM), actives largely listed as inhibitors; G9a H3K9 monomethylation, AlphaScreen, 2 h; Q96KQ7; 8.8% of 350,000 active; AID 504332; also: nearly all actives have a fitted effect of over 75% in size
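Compounds were preincubated with 20 nM G9a for 15 min, after which biotinylated H3K9 peptide (500 nM) and SAM (20 uM) started a 2 h room-temperature reaction. Monomethylated product was quantified by antibody-based AlphaScreen chemiluminescence.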
HP1b chromo inh: inhibitors of HP1-beta chromodomain binding to methylated histone tails; P83916; AlphaScreen HP1-beta / biotin-H3K9me3 peptide binding; Potency, µM (top dose mostly 114 µM), usual class: inhibitors; 0.56% of 390,000 active; also: nearly all actives have a fitted effect of over 70% in size
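AlphaScreen: HP1-beta (50 nM) preformed 30 min with biotin-H3(1-18)K9me3 peptide (50 nM) in PBS pH 7.4, 0.01% Tween-20. Compound added for 30 min at RT, then streptavidin donor/nickel chelate acceptor beads (10 ug/mL) for 30 min.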
L3MBTL1 inh: blocks human L3MBTL1. Q9Y468. AlphaScreen L3MBTL1–H3K9me1 peptide binding. Potency, µM (titrated, usually from 57.1 µM), hits mostly inhibitors. 0.66% of 230,000 active. AID 485360; also: nearly all actives have a fitted effect of over 60% in size
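L3MBTL1 50 nM + b-AHA-H3(1-15)K9me1 75 nM, 30 min RT; compound added, 30 min RT; streptavidin donor/Ni-chelate acceptor beads 10 ug/mL each final, 30 min RT dark; AlphaScreen read.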
BAZ2B inh: blocks human BAZ2B; AlphaScreen BAZ2B-H3K14Ac peptide displacement; Potency, µM (titrated, usually from 114 µM), most hits filed as inhibitors; 4.4% of 360,000 active; AID 504333; also: nearly all actives have a fitted effect of over 60% in size
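Inhibition is scored as reduced AlphaScreen emission. The BAZ2B/b-H3(5-23)K14Ac complex (50 nM each) in PBS pH 7.4, 0.01% Tween-20 meets compound (up to 110 uM) for 30 min at RT before bead addition.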
JMJD2A Tudor inh: inhibitors of human JMJD2A Tudor domain; AlphaScreen JMJD2A-Tudor / H3K4me3 peptide binding; O75164; Potency, µM (doses to about 114 µM), most hits filed as inhibitors; AID 504339; 4.4% of 390,000 active; also: nearly all actives have a fitted effect of over 50% in size
GLS inhibitor: blocks human kidney-isoform glutaminase activity; O94925; Potency, µM (titrated, usually from 45.5 µM), most hits filed as inhibitors; 0.21% of 410,000 active; GLS enzymatic activity, qHTS titration
Target sequence (O94925 whole entry, looked up, canonical isoform): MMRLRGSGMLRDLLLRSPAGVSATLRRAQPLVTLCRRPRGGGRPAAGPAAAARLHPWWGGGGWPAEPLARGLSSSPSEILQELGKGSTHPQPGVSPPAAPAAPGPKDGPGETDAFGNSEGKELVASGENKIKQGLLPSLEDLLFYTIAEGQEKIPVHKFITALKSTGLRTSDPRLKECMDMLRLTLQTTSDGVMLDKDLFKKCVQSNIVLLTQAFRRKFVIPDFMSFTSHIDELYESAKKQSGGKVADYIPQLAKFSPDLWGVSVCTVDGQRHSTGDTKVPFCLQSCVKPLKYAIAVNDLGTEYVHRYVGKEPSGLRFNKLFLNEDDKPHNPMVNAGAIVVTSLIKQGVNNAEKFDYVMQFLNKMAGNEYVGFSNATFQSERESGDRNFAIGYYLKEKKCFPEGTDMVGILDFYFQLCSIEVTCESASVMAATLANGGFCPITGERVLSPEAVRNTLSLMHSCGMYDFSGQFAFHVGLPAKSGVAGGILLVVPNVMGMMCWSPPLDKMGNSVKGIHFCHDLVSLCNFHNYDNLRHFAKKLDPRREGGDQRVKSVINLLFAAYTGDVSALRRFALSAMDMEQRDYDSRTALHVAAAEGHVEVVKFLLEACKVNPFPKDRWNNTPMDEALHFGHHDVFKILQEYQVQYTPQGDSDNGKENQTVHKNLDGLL
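Compounds were pin-transferred onto hKGA, after which L-glutamine (1 mM solution) and a detection mix of glutamate oxidase, HRP and Amplex Red were added. Initial and 30 min RT fluorescence reads were collected.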
Numbers stand for hits; . = inactive; ? = inconclusive; / = no result shown; ! = not confirmed by another sample; [ ] = another dose, or the depositor's remark. This is a sample that favours compounds with a hit; in the whole collection about 10% have one here. Calls follow the shape of the dose curve; as a rule, active = well fitted curve in the direction sought with a large enough effect; inconclusive = small, poorly fitted or top-dose-only effect, or another doubt; inactive = no such curve, though single readings can be large; an effect the other way counts as inactive or inconclusive.

SMILES | G9a block | HP1b chromo inh | L3MBTL1 inh | BAZ2B inh | JMJD2A Tudor inh | GLS inhibitor
COC(=O)c1ccc(NC(=O)C(=O)NCCc2csc(-c3ccc(F)cc3)n2)cc1 | . | . | / | . | . | .
O=C(CCCCn1c(=O)c2ccccc2n(CC(=O)Nc2cccc(F)c2)c1=O)NCCc1ccccc1 | . | . | / | . | . | .
O=C(O)COc1nn(Cc2ccccc2)c2ccccc12 | .[12.7 µM] | / | / | / | / | .
O=C(Cn1nc(-c2ccccc2)c2cnc3ccccc3c21)Nc1ccccc1 | . | . | / | . | . | .
CC(=O)Nc1sc2c(c1C(N)=O)CCCC2 | .[12.7 µM] | . | . | . | . | .
CN(C)c1ccc(/C=C(/NC(=O)c2ccccc2)C(=O)N2CCCC2)cc1 | 10µM | . | / | . | . | ?
Cc1cc(Br)ccc1SCC(=O)OCC(=O)NC1CC1 | 79µM | . | . | 79µM | . | .
CCCCOc1ccc(Cn2c(=O)oc3ccc(C)cc32)cc1 | . | . | / | . | . | .
Cc1ccc(Nc2ccc(C(F)(F)F)cc2[N+](=O)[O-])cc1 | 3.2µM | ? | . | ? | ? | .
O=C1N/C(=N/Nc2ccccc2)S/C1=C\c1ccccc1 | 7.9µM | ? | . | 40µM | 45µM | .
Cc1ccc(CNC(=O)c2ccc3c(c2)CCN3S(=O)(=O)c2ccc(Br)cc2)cc1 | . | . | / | . | . | .
CCCCN(C)C(=O)c1ccc(S(=O)(=O)N2CCOCC2)cc1 | . | . | / | . | . | .
O=C(CCl)N1N=C(c2ccco2)CC1c1ccco1 (configuration not stated) | 50.1µM | 50.1µM | / | 44.7µM | 44.7µM | ?
CSc1ccccc1C(=O)NCCOc1cccc(C)c1 | 45µM | . | . | . | . | .
COc1ccc(N=Nc2c(N)n[nH]c2N)cc1 | / | . | . | ? | ? | .
COc1c(N2CCNC(C)C2)c(F)cc2c(=O)c(C(=O)O)cn(C3CC3)c12 (configuration not stated) | / | / | / | / | / | .
N#C/C(=C\c1cn(CC(=O)O)c2ccccc12)C(=O)NCc1ccccc1 | 45µM | . | . | . | ? | .
COc1ccc(C2(C)CC(C)(C)Nc3ccccc32)cc1 (configuration not stated) | .[0.501 µM] | ? | .[2.29 µM] | ? | 50µM | .
COc1ccc(NC(=O)Cc2csc(COc3cccc(C)c3)n2)cc1OC | . | . | / | . | . | .
C=CCOc1c(Cl)cc(CNn2cn[nH]c2=S)cc1OC | ? | . | .[11.4 µM] | . | ? | .
S=C(NCc1ccccc1)Nc1cccc2cnccc12 | 22.4µM | . | / | . | . | .
CCc1ccc(/C=C/C(=O)c2cc(Br)ccc(=O)c2O)cc1 | ? | ? | / | 44.7µM | 79.4µM | .
c1csc(-c2nnc(N3CCCCCC3)c3ccccc23)c1 | 10µM | ? | . | ? | 1.26µM | .
Cc1onc(-c2ccccc2)c1C(=O)Nc1ncc([N+](=O)[O-])s1 | 45µM | . | / | . | . | .
CC(C)(C)c1ccc(Oc2nc3ccccn3c(=O)c2/C=C(\C#N)c2nc3ccccc3s2)cc1 | ? | . | / | . | . | .
SMILES | G9a block | HP1b chromo inh | L3MBTL1 inh | BAZ2B inh | JMJD2A Tudor inh | GLS inhibitor
COC(=O)c1[nH]c2cccc(OC)c2c1NC(=O)CCN1CCN(c2cccc(Cl)c2)CC1 | 50.1µM | / | . | . | / | /
O=C(Cn1nc(Cc2ccncc2)c2ccccc2c1=O)Nc1cccc(C(F)(F)F)c1 | . | . | / | . | . | .
O=C1OCCN1c1c(-c2ccccc2)c(-c2cccs2)nc2c(-c3ccccc3)cccc12 | 40µM | . | . | . | . | .
CCOC(=O)C1CCCN(CCc2ccccc2)C1 (configuration not stated) | 39.8µM | . | . | ? | 25.1µM | .
COc1ccc(CC(=O)NNC(=O)c2ccccn2)cc1 | . | . | . | ? | . | .
NC(=S)NNc1ccnc2cc(Cl)ccc12 | 1µM | ? | . | 50.1µM | 44.7µM | 6.31µM
CCc1ccc(NC(=O)C(=O)NCCc2sc(-c3ccc(OC)c(OC)c3)nc2C)cc1 | . | . | / | . | . | .
S=C(NCCc1ccccc1)Nc1cccc2cnccc12 | 50.1µM | . | . | ? | . | .
Cc1cc(C(=O)COC(=O)c2ccc(F)cc2)c(C)n1C | / | . | . | / | . | .
C=CCCC(=O)Nc1nc(C)c(-c2csc(Nc3cccc(OC)c3)n2)s1 | ? | . | . | ? | ? | .
C[N+](C)(C)CCOP(=O)(O)OP(=O)([O-])OC[C@H]1O[C@@H](n2ccc(N)nc2=O)[C@H](O)[C@@H]1O | 10µM! | . | . | . | . | .
Nc1nc(C2C(=O)CCCC2=O)cs1 | .[12.7 µM] | . | . | 45µM | 10µM | .
O=C(NCC1CCCO1)C1CCN(CC2CCCCC2)CC1 (configuration not stated) | ? | . | / | ? | 35µM | .
Cc1ccc(S(=O)(=O)N2CN(CC3CCCO3)c3nc4ccccc4nc32)c(C)c1 (configuration not stated) | 31.6µM | . | / | ? | . | .
O=C(c1ccco1)N1CCN(Cc2nnc(-c3ccccc3F)o2)CC1 | 71µM | . | / | . | ? | .
CCCCCC(=O)/C=C/C=C\CCCCCCCC(=O)O | . | / | / | / | / | /
O=c1[nH]c2ccc(S(=O)(=O)N3CCN(c4ccccc4F)CC3)cc2s1 | 14.1µM | . | . | . | . | .
O=[N+]([O-])c1ccc(CSc2nnc(SCc3ccc(Cl)cc3)s2)cc1 | 35µM | . | . | . | . | .
CCN(CC)CCOc1cc2c(nn1)Oc1ccccc1N2C | 50µM | . | . | ? | ? | .
COc1cc(CN(C(=O)COc2ccccc2Cl)c2ccccn2)cc(OC)c1OC | . | . | / | . | . | .
COc1ccc(-n2c(C)cc(C(=O)CSc3nnc(-c4ccoc4C)n3C)c2C)cc1 | 50µM | ? | . | ? | ? | .
COc1cccc(NC(=O)CN(C)CC(=O)Nc2ccc(Cl)cc2[N+](=O)[O-])c1 | 40µM | ? | . | 50µM | ? | .
CCCCn1cnc2c(c(CC#N)nn2-c2ccccc2)c1=N | / | . | / | / | . | .
COc1cccc(-c2nn3c(-c4ccccn4)nnc3s2)c1 | . | . | ? | . | 79.4µM | .
COc1ccc(-c2csc(NC(=O)CS(=O)(=O)c3ccc(F)cc3)n2)cc1OC | ? | . | . | . | . | .
CC(=O)Nc1cccc(-c2csc(NCc3ccccc3)n2)c1 | 11µM | ? | . | 20µM | 13µM | .
COC1(OC)C(=N/O)/C(=N\O)CCC1O (configuration not stated) | 11µM | . | / | ? | . | .

From PubChem
